From PubChem BioAssay
The list is not random: actives were taken first. Their share in the collection is about 11%.
Lmaj promast = reduces viability of Leishmania major promastigotes | resazurin fluorescence viability | inhibition, % at 10 µM | 200,000 compounds, 9% hits; in the data active means inhibition above about 50%;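 further: promastigotes grown with compound for 44 hours at 28 °C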
Autophagy HCS = autophagy modulation, high-content screen | MEF GFP-LC3 puncta imaging; test concentration mostly 10 µM | calls only at 10 µM (by protocol) | 190,000 compounds, 0.98% hits | AID 463193;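 active means percentage of spot-positive cells more than 3 SD above its plate mean, without a fluorescence outlier flag or 80% toxicity; inconclusive means no clear call, values can overlap the other calls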;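 further: spot-positive cell cutoff set from DMSO-treated cells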
Ins promoter up = MIN6 insulin promoter up-regulation; MIN6 insulin promoter-GFP reporter, high-content imaging; hits give high values; z-score at 5 µM; 190,000 compounds, 0.3% hits; AID 1625;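 active means z-score above 3 at 5 µM with at least 500 cells counted in the well; inconclusive means wells under 500 cells, flagged as cytotoxic or low count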
Insulin prom inh = TRM-6 insulin promoter activity inhibition | TRM-6 cells (human fetal islet line), insulin promoter-eGFP reporter, imaging; reporter expression induced with tamoxifen | 130,000 compounds, 0.9% hits | inhibition, % at 2 µM;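 active means inhibition above the mean plus 3 SD, with well images judged a real hit on visual review, cut at about 60% in these data, passing the limit was not always enough; inconclusive means inhibition over the cutoff but images rejected on review; inactive means inhibition not above the cutoff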
WT yeast gro inh = growth inhibition of WT yeast, mitochondrial fusion screen | mitochondrial fusion phenotypic screen, WT strain | inhibition, % at 10 µM | 190,000 compounds, 2.1% hits; in the data active means inhibition above about 58%; tested in S. cerevisiae
The depositor's hits bear a star; i = inactive; ? = inconclusive; . = no result given; + = active, no number.

SMILES	Lmaj promast	Autophagy HCS	Ins promoter up	Insulin prom inh	WT yeast gro inh
CCOC(=O)c1ccc(NC(=S)NCCCN2CCOCC2)cc1	0	i	0.73	-80	0
C/C(=N\N=C(N)N)c1ccc(Cl)c(Cl)c1	101*	i	-0.9	35	22
CCc1nnc(NC(=O)c2ccc(S(=O)(=O)N(CC(C)C)CC(C)C)cc2)o1	96*	i	0	-200	72*
COc1ccc(S(=O)(=O)N(C)C)cc1NC(C)C(=O)Nc1cccc(C#N)c1 (stereo unspecified)	8	i	-0.4	-15	-1
Cc1ccc2nc(NC(=O)c3ccc(NS(=O)(=O)c4cccs4)cc3)sc2c1	15	i	-0.45	17	9
CCc1cc(OCCOCCN(C)C)ccc1Cl	98*	i	0.22	-21	8
O=C(CSc1nc2ccccc2c(=O)n1-c1ccccc1)NCc1ccc2c(c1)OCO2	13	i	0.52	.	-9
Brc1ccc(OCCOCCN2CCOCC2)cc1	90*	i	-0.87	45	10
C=CCNc1nc(NCC)nc(N2CCOCC2)n1	4	i	-0.81	60	6
CC(=O)Nc1nc2ccccc2n1Cc1ccccc1C	96*	i	0.13	.	9
COc1cccc(NC(=O)CC2SC(=Nc3ccccc3)NC2=O)c1 (stereo unspecified)	6	i	0.37	39	-12
COc1ccc(-c2csc(NC3=NCCCCC3)n2)cc1	88*	i	-0.34	24	9
COC(=O)C(Cc1ccc(O)cc1)NC(=O)C(CC(=O)OC(C)(C)C)NC(=O)OC(C)(C)C (stereo unspecified)	4	i	-0.65	.	5
OCCCc1nc2ccccc2[nH]1	-5	i	-1.5	.	-4
CC(NC(=O)/C(=C/c1cccc([N+](=O)[O-])c1)NC(=O)c1ccco1)C(=O)O (stereo unspecified)	55*	i	-0.55	19	4
CC(=O)Cn1ncc(Br)c(Br)c1=O	71*	+	.	.	6
O=C(/C=C/c1ccccc1Cl)Nn1cnc2ccccc2c1=O	79*	i	-0.64	36	-3
O=C(COc1ccccc1)NCC(=O)Nc1cccc2ccccc12	-5	i	0.52	-10	-6
O=c1c(Cl)c(Nc2cccc(Cl)c2)cnn1-c1nc2ccccc2s1	56*	i	-0.48	-4	39
S=C(NCCc1ccccc1)N1CCN(C23CC4CC(CC(C4)C2)C3)CC1	28	i	-0.47	.	19
O=C(O)c1cc2c(N3CCC(Cc4ccccc4)CC3)ncnc2s1	-2	i	-0.59	12	-3
Cc1ccc(CN2C(=O)CCC2C(=O)NCc2ccccc2Cl)cc1 (stereo unspecified)	-1	i	0.43	-19	10
Cc1csc(N/N=C\c2cccnc2)n1	7	i	0.16	-38	5
CCc1cccc(OCCCCNCCO)c1	91*	i	-0.14	-9	15
C=CCn1c(-c2cc3c(s2)CCC(CC)C3)n[nH]c1=S (stereo unspecified)	-7	i	-0.59	-24	74*
SMILES	Lmaj promast	Autophagy HCS	Ins promoter up	Insulin prom inh	WT yeast gro inh
Cc1ccc(NC(=O)NCCSc2ccc(C)cc2)cc1	-4	i	0.31	.	-9
COc1ccc(NC(=O)CCN2CCN(S(=O)(=O)c3cc(Cl)ccc3Cl)CC2)cc1	96*	i	-0.07	-38	8
COc1ccc(NS(=O)(=O)c2ccc3oc(Nc4ccc5c(c4)OCCO5)nc3c2)cc1	93*	i	-0.11	57	73*
CSC1=C(C#N)C(c2ccncc2)C(C(=O)Nc2ccccc2)=C(C)N1 (stereo unspecified)	15	i	0.32	0	5
Cc1cc(C(=O)CCl)c(C)n1-c1cccc(S(=O)(=O)N2CCOCC2)c1	101*	i	1.2	35	-6
COC(=O)c1ccc(NC(=O)COc2ccc(C3C(C#N)=C(N)Oc4c3ccc3ccccc43)cc2OC)cc1 (stereo unspecified)	95*	i	-0.88	23	-10
COCCNc1nnnc2c1sc1nc(N3CCOCC3)c3c(c12)CCCC3	62*	i	-0.46	26	-3
Cc1cc(C)c2[nH]c(=O)c(CN(Cc3ccc4c(c3)OCO4)Cc3nnnn3C3CCCC3)cc2c1	88*	i	-3	.	35
COc1ccc2cc(C(=O)OC(C)C)sc(=O)c2c1OC	8	i	.	71*	12
CC(C)/C=C/C(=O)N1CCC(N2CCC(C(=O)N3CCOCC3)CC2)CC1	3	i	-1.2	.	5
CN(C)CC(C(=O)c1ccccc1)c1ccccc1 (stereo unspecified)	100*	i	-0.68	.	77*
CCOC(=O)C1=C(C)Nc2ccccc2N=C1N	-2	i	-0.27	42	-4
N#C/C(C(=O)NCc1ccccc1)=C1/SC(Cc2ccc(Cl)cc2)C(=O)N1c1ccccc1 (stereo unspecified)	-3	i	0.52	36	4
O=C(NCc1ccccc1)c1ccc(C2SCC(=O)N2Cc2ccccc2)cc1 (stereo unspecified)	97*	i	.	53	21
COc1cc(CNC2CCCC2)cc(OC)c1OC	3	i	-0.06	.	-2
CCOc1ccc(Nc2nc(NCC3CCCO3)c3ccccc3n2)cc1 (stereo unspecified)	101*	+	?	-40	57
Cc1nc([N+](=O)[O-])c(Br)n1CC(=O)c1ccc2ccccc2c1	100*	i	-0.49	52	40
Clc1ccc(-n2cccc2CN2CCc3c([nH]c4ccccc34)C2c2ccccn2)nc1 (stereo unspecified)	96*	i	-1.6	.	49
Cc1c(/C=C/C(=O)c2ccccc2)cnn1C	4	i	-0.49	.	12
